Results as given in PubChem BioAssay AID430 (Sanford-Burnham Center for Chemical Genomics, 2006).
Out of some 63,000 compounds screened, about 1,100 (1.7%) were called active. The entries come from a sample that favours actives as a whole. Potency and affinity values are given separately. Unmarked numbers belong to inactive results. Cut-off read from the data, not from the text of the source: active = cytotoxicity above about 50%; inactive = the rest.

Assay: cytotoxicity in HPDE-C7 cells, cell-based, fluorescence, HTS (AID 430);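 note: cells exposed to compound for 48 hours before viability readout; 0% = vehicle and 100% = reference cytotoxic drug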
Details: HPDE-C7 pancreatic duct cells viability, at 10 µM, active compounds read high

Q: Which cytotoxicity does the source give for `CCOc1ccc(C2CC(=O)NC(SCC(=O)OC)=C2C#N)cc1` (centres undefined) here?
A: 5.6%

Q: For `O=C(CC(O)(c1ccccc1)C(F)(F)C(F)F)c1cccs1` (centres undefined), which cytotoxicity is on record?
A: 2.3%

Q: Which cytotoxicity does the source give for `O=C1c2ccccc2-c2onc3ccc(NCCCn4ccnc4)c1c23` here?
A: 20.3%

Q: With `O=C(O)C1CCN(C(=O)c2ccccc2C(=O)N2CCC(C(=O)O)CC2)CC1` as the compound, how does the cytotoxicity read?
A: -9.9%

Q: Which cytotoxicity does the source give for `CCOC(=O)n1ccc(C(=O)Nc2ccccc2F)n1` here?
A: -0.9%

Q: For `CCOC(=O)c1ccc(Oc2nc(NC)nc(SC)n2)cc1`, which cytotoxicity is on record?
A: -15.9%

Q: For `Cc1ccc(S(=O)(=O)N2CCN(C(=O)C3CCCCC3)CC2)cc1`, which cytotoxicity is on record?
A: 7.7%

Q: With `COc1ccc(-c2nc(CS(=O)CC(=O)NCc3ccco3)c(C)o2)cc1OC` (centres undefined) as the compound, how does the cytotoxicity read?
A: 2.9%

Q: Which cytotoxicity does the source give for `Cc1cc(C)nc(-n2nc(C)cc2NC(=O)CN2CCc3ccccc3C2)n1` here?
A: 19.1%

Q: With `Cc1ccsc1-c1nc(CSCC(=O)NCc2ccc3c(c2)OCO3)c(C)o1` as the compound, how does the cytotoxicity read?
A: 5.8%

Q: For `COCCCN1C(=O)c2[nH]nc(-c3cc(C)cc(C)c3O)c2C1c1ccc(O)c(OC)c1` (centres undefined), which cytotoxicity is on record?
A: -2.5%

Q: Which cytotoxicity does the source give for `CC(=O)C1=C(C)NC(SCC(=O)c2ccc(Cl)c(Cl)c2)=C(C#N)C1c1ccco1` (centres undefined) here?
A: 75.6% (active)

Q: With `C=CCn1c(SCC(=O)N2CCOCC2)nc2sc3c(c2c1=O)CCCC3` as the compound, how does the cytotoxicity read?
A: -1.2%

Q: For `O=C(c1ccccc1)N(Cc1ccc(F)cc1)C1CCS(=O)(=O)C1` (centres undefined), which cytotoxicity is on record?
A: -9.7%

Q: Which cytotoxicity does the source give for `CCOc1ccc(OCc2ccc(C(=O)NCc3ccncc3)o2)cc1` here?
A: -3%

Q: Which cytotoxicity does the source give for `CC(=O)C1=C(C)NC(SCC(=O)c2ccc(F)cc2)=C(C#N)C1c1ccco1` (centres undefined) here?
A: 79.8% (active)

Q: Which cytotoxicity does the source give for `COc1ccc(C(c2nnnn2CCc2ccccc2)N2CCN(C3CCCC3)CC2)cc1` (centres undefined) here?
A: -6.9%

Q: With `OC(CN1CCN(c2cccc(C(F)(F)F)c2)CC1)c1c[nH]c2ccccc12` (centres undefined) as the compound, how does the cytotoxicity read?
A: 26.7%

Q: With `CCOC(=O)c1sc(NCCNc2nc(C)c(C(=O)OCC)s2)nc1C` as the compound, how does the cytotoxicity read?
A: -1.3%

Q: Which cytotoxicity does the source give for `O=S(=O)(c1ccc(F)c(Cl)c1)N1CCCC1` here?
A: 11.7%

Q: With `COc1cc(C2C3=C(CC(c4ccco4)CC3=O)Nc3ccccc3N2C(C)=O)cc(OC)c1OC` (centres undefined) as the compound, how does the cytotoxicity read?
A: -7.9%

Q: For `Cn1c(NCC(O)c2ccccc2)nc2c1c(=O)n(Cc1ccc(Cl)c(Cl)c1)c(=O)n2C` (centres undefined), which cytotoxicity is on record?
A: 69% (active)

Q: For `Cc1ccc2c(c1)[nH]c1c(N3CCN(Cc4ccc5c(c4)OCO5)CC3)ncnc12`, which cytotoxicity is on record?
A: -17.1%

Q: With `c1ccc2c(Cn3ccnc3)c[nH]c2c1` as the compound, how does the cytotoxicity read?
A: -14%

Q: Which cytotoxicity does the source give for `CCOC(=O)Cc1nnc2c(Nc3ccc(C)cc3)nc3nonc3n12` here?
A: -35.8%

Q: Which cytotoxicity does the source give for `COc1ccc2c(c1)C(=O)CC(c1ccccc1F)O2` (centres undefined) here?
A: -4.1%

Q: Which cytotoxicity does the source give for `Cc1cc(C(=O)CSc2nnc(NCc3ccccc3)s2)c(C)n1C` here?
A: 58% (active)

Q: For `C=CCn1c(O)c(C2=c3ccccc3=NC2=O)sc1=Nc1ccc(O)cc1`, which cytotoxicity is on record?
A: 111% (active)

Q: With `COc1ccc(C2=CC(c3ccc(C)cc3)n3nnnc3N2)cc1` (centres undefined) as the compound, how does the cytotoxicity read?
A: -1.9%
